# Screening results deposited in PubChem BioAssay by several laboratories.
# An excerpt weighted towards active compounds, which were near 4.5% of everything screened.
# Jurkat NFkB inh = lowers PMA/ionomycin-induced NF-kB signal in Jurkat cells. PMA/ionomycin-induced NF-kB luciferase reporter, luminescence. inhibition, % at 4 µM. 330,000 compounds, 0.53% hits; in the data active means inhibition above about 50%
# 697 NFkB inh = inhibitors of the PMA/ionomycin-induced NF-kB reporter in 697 B cells | 330,000 compounds, 0.33% hits | 697 B-cell NF-kB luciferase reporter, 16 h | AID 435022 | inhibition, % at 4 µM; in the data active means inhibition above about 35%
# Gli-Sufu block = antagonists of Gli-Sufu signaling; Sufu-KO-LIGHT fibroblasts, Gli luciferase reporter luminescence; inhibition, % at 5 µM; 340,000 compounds, 0.74% hits;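 active means inhibition above about 55%, limit read from the data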;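 further: 0% = DMSO-treated cells and 100% = wells with medium but no cells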
# Mdm2 MdmX PPI = inhibitors of human Mdm2/MdmX interaction | O15151+Q00987 | SaOS-2 split-luciferase Mdm2/MdmX complementation, luminescence | inhibition, % at 8 µM | 330,000 compounds, 3% hits | AID 485346;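 active means inhibition of at least 50% at 8 µM in the primary screen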
# Beta cell apopt = beta cell apoptosis inhibition. INS-1E cytokine-induced death, ATP luminescence, 48 h; percent of positive-control rescue, neutral wells zero. 300,000 compounds, 0.8% hits. protection from apoptosis, % (no concentration beside the values);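 active means Every replicate reaches about 75%, or at least half do and their mean reaches it too, limit read from the data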;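 further: 0% = cytokine-treated negative control wells and 100% = positive control rescue; higher means more ATP so stronger rescue from cytokine killing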
# CSC inhib = blocks cancer stem cells | cancer stem cell-like cells viability, luminescence | inhibition, % at 7.5 µM | 300,000 compounds, 1.1% hits; in the data active means inhibition above about 75%; tested in HMLE shEcad cells
# Mdm2-MdmX conf = human Mdm2/MdmX binding inhibition, confirmed | luminescent assay | inhibition, % at 8 µM | shares compounds with Mdm2 MdmX PPI | 10,000 compounds, 55% hits; in the data active means inhibition above about 40%
# FLuc counter = counter-screen for Mdm2/MdmX inhibitors: full-length luciferase. shares compounds with Mdm2 MdmX PPI. SaOS-2 full-length luciferase counterscreen, luminescence. inhibition, % at 8 µM. 6,200 compounds, 77% hits;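 active means mean inhibition at 8 µM reaching about 37%, which flags the compound as non-specific, limit read from the data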;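 further: p53-null SaOS-2 cells with luciferase driven by a doxycycline-inducible promoter; compound on cells about two nights before reading with doxycycline added after day one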
# An asterisk follows results filed as active; nt = no result given.
SMILES,Jurkat NFkB inh,697 NFkB inh,Gli-Sufu block,Mdm2 MdmX PPI,Beta cell apopt,CSC inhib,Mdm2-MdmX conf,FLuc counter
CCCOc1ccc(C(=O)N/N=C/c2c[nH]c3ccc(Br)cc23)cc1,-45.8,16.4,24.7,46.4,-7.7,51.1,nt,nt
Cc1cc(N2CCOCC2)nc(NCc2ccccc2)n1,19.6,-31.3,49.2,22.8,57.8,-12.8,nt,nt
Cc1ccc2[nH]c(=O)c3cc(C(=O)N(C)c4ccc(C)c(C)c4)sc3c2c1,29.9,19.0,-0.2,65.0*,8.0,26.5,40.0*,66.8*
O=C(NC(Cc1c[nH]c2ccccc12)C(=O)Nc1ccc(F)cc1)c1cccs1 (stereo not given),-6.5,-129.4,-4.9,85.8*,-4.6,-13.3,70.8*,70.3*
CC(=O)Nc1ccc(OCC(=O)Nc2ccc(Cl)c(S(=O)(=O)N3CCOCC3)c2)cc1,27.6,-3.8,nt,22.4,3.5,9.1,nt,nt
O=C(NC1CC1)c1sc2ccccc2c1Cl,-20.7,-34.5,-32.3,-15.0,-5.4,3.8,nt,nt
CCN(CC)c1ccc(/C=C2\NC(=O)NC2=O)cc1,32.0,-20.4,-2.6,62.6*,3.7,45.7,47.6*,57.9*
CCNc1c(NS(=O)(=O)c2ccc(OC)cc2)c(=O)oc2ccccc12,-7.7,-0.7,29.3,22.5,2.7,-15.4,nt,nt
c1ccc(Oc2c3ccccc3nc3ccccc23)cc1,14.0,-26.6,2.9,73.3*,5.2,30.0,4.7,nt
O=C(Nc1ccccc1C(=O)Nc1nnc(C(F)(F)F)s1)c1ccccc1Cl,1.1,-3.2,51.6,95.4*,111.9*,95.1*,94.5*,21.7
CC(C)(C)NC(=O)C(c1ccc(-c2ccccc2)cc1)N(C[C@H]1CC[C@@H]([C@@H]2CC[C@H](CO)O2)O1)C(=O)c1ccc(C(C)(C)C)cc1 (stereo not given in full),nt,12.0,7.5,67.6*,nt,nt,0.5,nt
N#C/C(=C\c1cc(Br)ccc1F)C(=O)NC1CC1,10.7,4.7,35.6,11.8,-6.3,-3.7,nt,nt
O=C(Nc1ccc(F)cc1)c1ccc2c(=O)n(CC3CCCO3)c(=S)[nH]c2c1 (stereo not given),-4.3,10.6,7.1,12.9,nt,-14.9,nt,nt
COc1cccc(C(=O)Nc2cccc(-c3nnc(-c4ccco4)o3)c2)c1,-4.5,-30.0,-24.4,39.0,1.3,11.4,nt,nt
CCN1CCN(C2=C(NS(=O)(=O)c3ccc(NC(C)=O)cc3)C(=O)c3ccccc3C2=O)CC1,23.6,-7.8,4.3,46.6,54.0,12.3,nt,nt
CC(C)Oc1ccc(C(CCNCc2ccc(O)cc2)c2ccccc2)cc1 (stereo not given),45.4,-2.4,16.1,91.2*,63.1,37.8,69.7*,57.5*
O=C(CN(c1cccc(C(F)(F)F)c1)S(=O)(=O)c1ccc(Cl)c([N+](=O)[O-])c1)NCc1ccc(F)cc1,2.0,15.8,0.7,100.5*,1.1,185.5*,39.0,95.0*
O=C(CCCc1ccccc1)N=C1SC2CS(=O)(=O)CC2N1c1ccccc1F (stereo not given),-3.1,-10.7,-6.1,30.7,-13.3,-7.4,nt,nt
CCN1C(=O)[C@H]2[C@@H](c3ccc(-c4ccc(Cl)c(Cl)c4)cc3)N3CCCC[C@@]3(C(=O)OC)[C@H]2C1=O,1.2,-1.2,-1.2,65.6*,9.2,42.6,23.9,nt
CSc1ncnc2ncn(C)c12,nt,nt,-7.2,nt,nt,nt,nt,nt
COc1cc(NC(=O)C2CCN(S(=O)(=O)c3ccc(N4CCCC4=O)cc3)CC2)cc(OC)c1,16.8,15.7,-0.4,22.9,0.2,-12.6,nt,nt
CN(C)C(=O)C1Cc2ccccc2CN1S(=O)(=O)c1ccc(F)cc1 (stereo not given),-4.8,5.7,26.8,9.8,-1.1,8.6,nt,nt
O=C(CC12CC3CC(CC(C3)C1)C2)NCc1ccc(F)cc1,-7.5,8.3,-15.5,10.2,-4.3,9.4,nt,nt
COc1ccc(NC(=O)CSCC(=O)N(C)CC(=O)Nc2cccc3ccccc23)cc1,-7.2,13.6,0.1,24.1,-4.0,-10.4,nt,nt
CCOC(=O)c1c(CSCc2ccccc2)oc2ccc(O)c(CN(C)C)c12,-18.1,-33.5,23.6,54.2*,12.8,65.2,46.9*,64.8*
CN(C)C(=O)c1ccc(NC(=O)COC(=O)C2CCN(S(=O)(=O)c3ccc4c(c3)OCCO4)CC2)cc1,13.6,16.5,13.3,14.9,-6.6,nt,nt,nt
CCc1ccc(/C=N/n2c(COc3ccccc3)n[nH]c2=S)cc1,6.8,-4.2,4.0,-21.2,-6.2,-5.1,nt,nt
CC(=O)Nc1ccc(NC(=O)c2cc(=O)c3cc(C)cc(C)c3o2)cc1,13.7,13.4,-4.0,67.2*,1.4,27.2,54.2*,89.8*
